The text below walks through data of PubChem BioAssay.

The source made the active and inactive calls.

The test system of assay [1] is Plasmodium falciparum Sir2 (PF13_0152, Sir2A). In words: pfSir2 binders on small-molecule microarrays, primary screen, biochemical, small-molecule microarray, 635 nm fluorescence (AID 1098).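 Further: score merges spot fluorescence intensity with its signal-to-noise ratio.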 To be noted: small-molecule microarray binding, fluorescence 635 nm; higher = more signal.
The nature of assay [2]: small-molecule microarray binders of probe aDKK1, primary screen, biochemical, biotinylated probe, 635/667 nm fluorescence (AID 1099).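 Further: score merges 667nm spot fluorescence with signal to noise across triplicate slides; reference of the scale not given here.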 The note with it: higher = more signal.
The nature of assay [3]: small-molecule microarray binders of probe aCHRDL2, primary screen, biochemical, biotinylated probe, 635/667 nm fluorescence (AID 1100). To be noted: higher = more signal.
Assay [4] can be described thus: splicing luciferase reporter signal modulators, primary screen, spliceosome inhibition project, cell-based, HEK293, splice +/- reporter (AID 1101).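 Further: HEK293 cells carrying a splicing-competent luciferase reporter gene; test concentration not given here.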 To be noted: luminescence, 24 h, higher = more signal, called active from +8 up or from −8 down. In general terms: In a reporter assay the amount or activity of a reporter protein is the signal.
The target in assay [5] is Fibroblast growth factor 10 (Homo sapiens) (UniProt O15520). Description: FGF10 binders on small-molecule microarrays, primary screen, biochemical, small-molecule microarray, 635 nm fluorescence (AID 1102). To be noted: FGF10 binding, fluorescence 635 nm, higher = more signal.
In assay [6] the test system is glycogen synthase kinase-3 (GSK3A per assay name; protocol says GSK3B). In words: GSK3 binders on small-molecule microarrays, primary screen, biochemical, small-molecule microarray, 635 nm fluorescence, GSK3A (AID 1103). Further: the record names both GSK3A and GSK3B. To be noted: small-molecule microarray binding, fluorescence 635 nm; higher = more signal.
Assay [7] has as its target Epidermal growth factor receptor (Homo sapiens) (UniProt P00533). In words: EGFR binders on small-molecule microarrays, primary screen, biochemical, small-molecule microarray, 635 nm fluorescence (AID 1104).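 Further: score merges 667 nm emission intensity with spot signal to noise over triplicate slides.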 To be noted: EGFR binding, higher = more signal.
The target in assay [8] is Follistatin-related protein 3 (Homo sapiens) (UniProt O95633). Description: FSTL3 binders on small-molecule microarrays, primary screen, biochemical, small-molecule microarray, 635 nm fluorescence (AID 1105).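 Further: score merges emission near 667 nm and signal to noise per printed spot across three slides.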 The note with it: FSTL3 binding, higher = more signal.
For assay [9], the target named is Dickkopf-related protein 1 (Homo sapiens) (UniProt O94907). In words: DKK1 binders on small-molecule microarrays, primary screen, biochemical, small-molecule microarray, 635 nm fluorescence scan (AID 1106).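 Further: score merges emission near 667 nm with signal to noise over three replicate slides.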 The note with it: DKK1 binding, higher = more signal.
For assay [10], the system named is Inhibin beta A chain (activin A). Description: INHBA (activin A) binders on microarrays, primary screen, biochemical, small-molecule microarray, 635 nm fluorescence scan (AID 1107).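 Further: mouse activin A protein probed at 4.33 µg/mL on printed slides; score merges bound-protein fluorescence near 667 nm with spot signal-to-noise.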 The note with it: small-molecule microarray binding, higher = more signal.

Epidermal growth factor receptor (Homo sapiens), sequence (P00533 whole entry, looked up): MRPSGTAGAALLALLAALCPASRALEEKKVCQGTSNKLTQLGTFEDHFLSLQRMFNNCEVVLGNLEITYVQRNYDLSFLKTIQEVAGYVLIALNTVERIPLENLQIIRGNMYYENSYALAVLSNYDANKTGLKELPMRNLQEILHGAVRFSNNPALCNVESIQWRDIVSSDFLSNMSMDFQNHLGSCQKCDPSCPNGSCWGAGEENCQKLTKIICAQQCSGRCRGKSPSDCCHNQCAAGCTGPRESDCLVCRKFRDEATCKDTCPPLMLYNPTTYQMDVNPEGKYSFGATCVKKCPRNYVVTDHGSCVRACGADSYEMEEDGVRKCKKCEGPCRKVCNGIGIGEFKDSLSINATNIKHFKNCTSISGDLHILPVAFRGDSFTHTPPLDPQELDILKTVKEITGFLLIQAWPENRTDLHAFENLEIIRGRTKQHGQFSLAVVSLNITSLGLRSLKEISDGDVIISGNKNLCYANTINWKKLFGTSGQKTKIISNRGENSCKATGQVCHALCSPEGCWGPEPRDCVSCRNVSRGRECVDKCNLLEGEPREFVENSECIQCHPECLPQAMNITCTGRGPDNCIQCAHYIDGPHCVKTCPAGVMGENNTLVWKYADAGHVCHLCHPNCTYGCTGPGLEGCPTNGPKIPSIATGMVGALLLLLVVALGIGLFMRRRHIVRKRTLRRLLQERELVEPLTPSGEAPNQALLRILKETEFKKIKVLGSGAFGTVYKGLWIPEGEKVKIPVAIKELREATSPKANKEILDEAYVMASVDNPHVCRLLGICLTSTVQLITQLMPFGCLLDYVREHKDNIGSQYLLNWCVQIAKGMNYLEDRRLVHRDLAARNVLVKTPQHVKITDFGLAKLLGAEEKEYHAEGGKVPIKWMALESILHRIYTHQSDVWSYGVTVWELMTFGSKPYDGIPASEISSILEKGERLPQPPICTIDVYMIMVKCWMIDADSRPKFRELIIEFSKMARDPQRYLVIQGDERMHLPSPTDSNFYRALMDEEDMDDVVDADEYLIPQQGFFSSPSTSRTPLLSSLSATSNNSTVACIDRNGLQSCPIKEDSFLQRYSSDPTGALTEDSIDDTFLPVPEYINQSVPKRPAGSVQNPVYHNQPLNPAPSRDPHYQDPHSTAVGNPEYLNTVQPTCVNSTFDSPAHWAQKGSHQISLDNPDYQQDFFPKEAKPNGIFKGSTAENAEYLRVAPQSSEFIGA
Dickkopf-related protein 1 (Homo sapiens), sequence (O94907 whole entry, looked up): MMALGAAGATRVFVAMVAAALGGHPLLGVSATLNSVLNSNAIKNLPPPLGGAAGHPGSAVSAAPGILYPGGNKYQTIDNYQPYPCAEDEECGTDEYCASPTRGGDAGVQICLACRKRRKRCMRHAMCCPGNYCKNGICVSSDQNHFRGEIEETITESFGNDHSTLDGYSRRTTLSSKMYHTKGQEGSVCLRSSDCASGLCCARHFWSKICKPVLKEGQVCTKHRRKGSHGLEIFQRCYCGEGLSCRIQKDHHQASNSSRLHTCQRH
Follistatin-related protein 3 (Homo sapiens), sequence (O95633 whole entry, looked up): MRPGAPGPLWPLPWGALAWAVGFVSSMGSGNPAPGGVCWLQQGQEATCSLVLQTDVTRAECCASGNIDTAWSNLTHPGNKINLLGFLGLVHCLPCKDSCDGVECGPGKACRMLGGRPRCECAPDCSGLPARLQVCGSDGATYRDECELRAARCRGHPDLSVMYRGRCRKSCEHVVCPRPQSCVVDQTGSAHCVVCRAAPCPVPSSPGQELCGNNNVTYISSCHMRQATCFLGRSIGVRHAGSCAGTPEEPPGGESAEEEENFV
Fibroblast growth factor 10 (Homo sapiens), sequence (O15520 whole entry, looked up): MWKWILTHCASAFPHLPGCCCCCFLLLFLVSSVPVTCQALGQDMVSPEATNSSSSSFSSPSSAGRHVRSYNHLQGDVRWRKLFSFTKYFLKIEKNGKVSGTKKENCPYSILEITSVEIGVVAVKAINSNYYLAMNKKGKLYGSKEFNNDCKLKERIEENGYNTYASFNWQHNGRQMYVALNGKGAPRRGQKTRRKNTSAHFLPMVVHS

With `Cc1ccccc1C(O)C1C=CC2C(=O)N(c3ccccc3)C(=O)C2N1Nc1ccc(C(C)C)cc1` (stereo not given), the composite z-score was determined as 0.623 in assay [1]; 0.456 in [2]; 0.857 in assay [3]; 0.971 in assay [5]; 1 in assay [6]; 0.304 in assay [7]. In addition, the composite z-score in assay [8] is 1.23; in [9] it was -0.372; in [10], 0.625. For the same compound, the z-score in [4] was 0.26 (inactive).

For `CC(C)C(=C=CC[C@@H](O)c1ccc(OCCO)cc1)C[C@@H](O)c1ccccn1`, the composite z-score in [1] is 0.595; in [2] it was -0.0166; in assay [3], -0.495; in [5] it was 1.6; in [6] it was 0.854; in assay [7] it was 0.124. Besides, the composite z-score in assay [8] was determined as 1.06; in assay [9] it was 1.76; in assay [10], 0.59. The z-score in assay [4] is 0.106 (inactive).

In the case of `O=C1NC(=O)C2C1C=CC(C(O)c1cccs1)N2Nc1ccc(Cl)cc1Cl` (stereo not given), the composite z-score in assay [1] is 1; in [2], 0.82; in [3], 1.03; in [5], 0.438; in [6] it was -1.21; in assay [7] it was -0.893. For the same compound, the composite z-score is -0.375 in [8], -0.456 in assay [9] and 1.03 in [10]. The z-score in assay [4] was 0.569 (inactive).

Consider `O=C1c2ccccc2[C@](Cc2ccccc2I)(C(=O)NCCN2CCOCC2)[C@H](c2ccc(CO)cc2)N1C1CCCCC1`, for which the composite z-score was 0.979 in assay [1]; 1.04 in assay [2]; 0.77 in [3]; 0.82 in [5]; 1.3 in assay [6]; 0.499 in assay [7]. The composite z-score in [8] was determined as 1.24; in [9], 0.941; in assay [10], 0.821. Moreover, the z-score in assay [4] was 0.821 (inactive).

For the compound `N#Cc1ccc(NN2C(C(O)C(c3ccccc3)c3ccccc3)C=CC3C(=O)N(c4ccccc4)C(=O)C32)cc1` (stereo not given), the composite z-score in assay [1] is 0.793; in assay [2] it was 0.609; in [3] it was 0.725; in assay [5], 1.2; in [6], 1.28; in assay [7], -0.0158. The composite z-score is 0.864 in [8], -1.06 in [9] and 0.0017 in [10]. Also, the z-score in [4] is -0.327 (inactive).

Regarding `CCOC(=O)C1=C[C@@H](C(C)(C)C)N(S(=O)(=O)c2ccc(C)cc2)[C@H]1c1ccc(F)cc1`, the composite z-score in assay [1] stood at 0.592; in [2], 0.75; in assay [3], 0.4; in assay [5] it was 0.81; in assay [6], 1.29; in assay [7], 0.395. The composite z-score in assay [8] came to 1.23; in assay [9] it was 0.402; in assay [10], 0.556. Further, the z-score in assay [4] was -0.711 (inactive).

Consider `CCOC(=O)C[C@H]1[C@H](OC(=O)c2ccc(C(=O)c3ccccc3)cc2)[C@@H](NC(=O)c2ccc3ccccc3c2)c2cc(OCCCO)ccc2N1C(=O)Cc1ccc(OC)cc1`, for which the composite z-score in assay [1] was 1.14; in assay [2] it was 0.282; in assay [3], 0.503; in [5] it was 0.545; in assay [6], 0.158; in [7], -0.16. Moreover, the composite z-score in [8] was 0.303; in assay [9] it was -0.213; in assay [10] it was 0.856. For the same compound, the z-score in assay [4] was -0.175 (inactive).

On to `CO[C@H]1O[C@H](CO)[C@@H](OC(=O)Nc2ccc(Oc3ccccc3)cc2)[C@H](OC(=O)Nc2ccc3c(c2)OCO3)[C@H]1OC(=O)Nc1ccc2c(c1)OCO2`, for which the composite z-score in [1] was found to be 1.26; in assay [2], 0.86; in [3], 0.992; in assay [5] it was 1.33; in [6] it was 1.31; in [7], 0.318. Also, the composite z-score in assay [8] is 1.2; in assay [9], 0.612; in assay [10], 0.944. Besides, in assay [4], the z-score is -1.61 (inactive).

Consider `CC(C)[Si](C#Cc1ccc(Oc2ccccc2)cc1)(O[Si](C#Cc1ccc(Oc2ccccc2)cc1)(C(C)C)C(C)C)C(C)C`, for which the composite z-score in assay [1] was 1.11; in assay [2], 0.112; in [3], -0.504; in assay [5], 1.37; in assay [6], 0.478; in assay [7], 0.0408. For the same compound, the composite z-score is 0.394 in [8], 0.687 in assay [9] and -0.294 in [10]. The z-score in assay [4] is -0.226 (inactive).

Turning to `COc1ccc(C#Cc2ccc3c(c2)[C@]2(C(=O)N3)[C@H](C(=O)Nc3nc4ccccc4s3)[C@H]3C(=O)O[C@H](c4ccccc4)[C@H](c4ccccc4)N3[C@@H]2c2ccc(O)cc2)cc1`, the composite z-score in [1] worked out at 1.15; in assay [2], 1.06; in assay [3] it was 0.144; in assay [5] it was 1.43; in [6], 1.25; in [7] it was 0.516. Besides, the composite z-score in assay [8] came to 1.48; in assay [9], 0.63; in assay [10], 1.09. In addition, the z-score in assay [4] is -0.444 (inactive).

For `C=CC(=C)[C@H]1Oc2ccccc2S(=O)(=O)N2CCC[C@@H]12`, the composite z-score in [1] was -0.0608; in assay [2] it was -0.144; in assay [3] it was -0.0159; in [5], -0.249; in assay [6], -0.486; in [7], 0.0976. Further, the composite z-score in assay [8] is -0.0111; in [9], 0.317; in assay [10] it was 1.07. Moreover, in assay [4], the z-score was -0.629 (inactive).

As to `C=C[C@H](OC)[C@@H](OC(=O)Nc1ccc(OC)cc1)c1ccc(O)c(F)c1`, the composite z-score in assay [1] was 0.68; in [2] it was -0.446; in assay [3], 0.3; in assay [5] it was -0.0655; in assay [6], -0.499; in [7], -1.49. Besides, the composite z-score in assay [8] was -1.19; in assay [9], -1.16; in assay [10] it was -0.25. In assay [4], the z-score was -1.27 (inactive).

For the compound `COC(=O)C(CC#Cc1ccc2c(c1)[C@]1(C(=O)N2)[C@H](c2ccc(OCCO)cc2)N2[C@H](c3ccccc3)[C@H](c3ccccc3)OC(=O)[C@H]2[C@@H]1C(=O)N1CCc2cc(OC)c(OC)cc2C1)C(=O)OC`, the composite z-score in assay [1] worked out at 1.47; in assay [2], 0.508; in [3], 0.381; in [5], 1.4; in assay [6], 1.32; in assay [7], 0.485. For the same compound, the composite z-score in [8] worked out at 1.41; in assay [9] it was 0.506; in [10], 1.18. Moreover, in assay [4], the z-score is -0.369 (inactive).

In the case of `C=CCN1C(=O)[C@@]2(Cc3ccccc31)N=C(c1ccc(OCCCO)cc1)O[C@H]2c1ccccc1`, the composite z-score in assay [1] was 1.16; in assay [2], 1.01; in assay [3], 0.935; in assay [5], 0.583; in [6], 1.32; in assay [7] it was 0.435. The composite z-score came out at 0.983 in assay [8], 0.776 in assay [9] and 1.13 in [10]. Also, the z-score in assay [4] was -1.52 (inactive).

For `C=CCOC(=O)[C@H]1[C@@H]2C(=O)O[C@@H](c3ccccc3)[C@@H](c3ccccc3)N2[C@@H](c2ccc(OCCOC(=O)[C@H]3C[C@H]4C(=O)N[C@@H](CCCC[N+](C)(C)C)C(=O)N4[C@H]3c3ccc(O)cc3)cc2)[C@]12C(=O)Nc1ccc(I)cc12`, the composite z-score in assay [1] is 1.48; in [2], 0.177; in assay [3] it was -0.228; in assay [5], 0.332; in assay [6] it was 0.86; in [7], 0.0741. The composite z-score in assay [8] is 0.803; in assay [9] it was 1.41; in assay [10], 0.225. The z-score in assay [4] is 1.2 (inactive).

In the case of `COCCOC(=O)N1C(=O)[C@@]2(c3cc(C#CCCO)ccc31)[C@H](C(N)=O)[C@H]1C(=O)O[C@H](c3ccccc3)[C@H](c3ccccc3)N1[C@@H]2c1ccc(O)cc1`, the composite z-score is 1.22 in [1]; -0.163 in assay [2]; 0.489 in [3]; 0.344 in assay [5]; -0.124 in [6]; -0.376 in [7]. In addition, the results for the composite z-score in assay [8], in assay [9] and in [10] were -0.131, 0.0665 and 0.275, respectively. Further, in [4], the z-score was 0.477 (inactive).

Regarding `COCCOC(=O)N1C(=O)[C@@]2(c3ccccc31)[C@H](C(=O)N1CCc3cc(OC)c(OC)cc3C1)[C@H]1C(=O)O[C@H](c3ccccc3)[C@H](c3ccccc3)N1[C@@H]2c1ccc(OCCO)cc1`, the composite z-score in assay [1] came out at 1.33; in [2], 0.232; in assay [3] it was 0.395; in assay [5], 1.15; in [6], 1.01; in assay [7], 0.565. Further, the composite z-score in assay [8] was determined as 0.473; in [9], 0.235; in assay [10] it was 0.0475. In addition, the z-score in [4] is -1.27 (inactive).
